The record followed here is article PMC7862700, “An all-to-all approach to the identification of sequence-specific readers for epigenetic DNA modifications on cytosine”.

Common to all, as to experiment: DAPPL (digital affinity profiling via proximity ligation, sequencing); 10 mM Tris-HCl pH 7.5, 50 mM NaCl, 1 mM DTT, 4% glycerol, room temperature, 30 min; GST-TFs on glutathione beads, 16-mer random dsDNA library, 0.1% formaldehyde crosslink after washing; high values mean tight binding
For one test, the target named is T1, FEV (Homo sapiens, UniProt Q99581 1-238).
T1 sequence: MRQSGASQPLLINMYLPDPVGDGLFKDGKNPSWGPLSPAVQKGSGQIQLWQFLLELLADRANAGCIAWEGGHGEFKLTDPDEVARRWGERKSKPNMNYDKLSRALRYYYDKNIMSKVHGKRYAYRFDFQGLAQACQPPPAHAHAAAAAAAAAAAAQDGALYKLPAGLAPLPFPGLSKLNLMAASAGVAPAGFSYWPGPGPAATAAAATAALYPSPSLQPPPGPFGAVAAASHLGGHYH
The following applies: protein: recombinant; tags: N-terminal GST; dsDNA, one strand shown. In a few lines: (§1)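 Binding signal is given per hexamer as its read frequency for a factor divided by its frequency in the tag-only sample. GST-fused human transcription factors were expressed in yeast, captured on glutathione beads, barcoded with DNA and pooled with that sample, then incubated with 200 nmole of a 16-mer random double-stranded DNA library in Tris/NaCl/DTT/glycerol buffer for 30 min at room temperature. The pools were then washed, crosslinked, proximity-ligated, amplified by PCR and sequenced on an Illumina NextSeq500.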

Another test has as its target ETV5 (Homo sapiens, UniProt P41161 1-510). The following applies: protein: recombinant; tags: N-terminal GST; dsDNA, one strand shown. In a few lines: as §1
Another test addresses HSF1 (Homo sapiens, UniProt Q00613 1-529). The following applies: protein: recombinant; tags: N-terminal GST; chain copies: 3; dsDNA, one strand shown. In a few lines: as §1
For another test, the target named is ELF4 (Homo sapiens, UniProt Q99607 1-663). The following applies: protein: recombinant; tags: N-terminal GST; dsDNA, one strand shown. In a few lines: as §1
ELF4, sequence (Q99607 whole entry): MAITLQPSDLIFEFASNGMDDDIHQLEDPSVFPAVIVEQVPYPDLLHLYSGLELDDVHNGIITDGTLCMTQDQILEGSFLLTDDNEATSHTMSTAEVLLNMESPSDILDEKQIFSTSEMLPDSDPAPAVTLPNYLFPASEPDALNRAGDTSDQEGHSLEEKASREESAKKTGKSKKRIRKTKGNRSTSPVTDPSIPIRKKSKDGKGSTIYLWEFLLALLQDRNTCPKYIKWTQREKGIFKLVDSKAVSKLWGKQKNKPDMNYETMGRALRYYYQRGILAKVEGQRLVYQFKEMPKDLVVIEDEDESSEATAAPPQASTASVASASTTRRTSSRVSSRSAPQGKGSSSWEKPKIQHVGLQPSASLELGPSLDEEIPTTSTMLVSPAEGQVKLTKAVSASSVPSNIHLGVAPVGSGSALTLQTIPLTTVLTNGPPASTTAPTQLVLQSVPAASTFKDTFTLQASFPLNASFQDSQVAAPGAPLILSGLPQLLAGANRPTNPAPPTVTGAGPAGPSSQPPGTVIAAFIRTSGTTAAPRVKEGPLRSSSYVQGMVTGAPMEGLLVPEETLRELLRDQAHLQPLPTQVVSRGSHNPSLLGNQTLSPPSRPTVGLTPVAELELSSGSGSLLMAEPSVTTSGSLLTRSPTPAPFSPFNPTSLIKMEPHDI
Another test deals with T2, ELK4 (Homo sapiens, UniProt P28324-2 1-405).
T2 sequence: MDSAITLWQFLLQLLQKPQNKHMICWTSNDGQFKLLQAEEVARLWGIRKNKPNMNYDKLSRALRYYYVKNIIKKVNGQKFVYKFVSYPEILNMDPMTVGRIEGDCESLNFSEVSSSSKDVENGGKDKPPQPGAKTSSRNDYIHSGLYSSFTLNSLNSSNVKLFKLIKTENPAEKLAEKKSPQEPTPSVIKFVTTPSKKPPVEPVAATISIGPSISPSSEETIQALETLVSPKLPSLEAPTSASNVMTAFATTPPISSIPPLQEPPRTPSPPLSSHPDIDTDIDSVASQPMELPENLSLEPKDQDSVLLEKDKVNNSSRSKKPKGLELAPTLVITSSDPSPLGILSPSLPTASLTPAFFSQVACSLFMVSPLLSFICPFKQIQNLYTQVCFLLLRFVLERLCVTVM
The following applies: protein: recombinant; tags: N-terminal GST; dsDNA, one strand shown. The essentials: as §1

A further test concerns the target T3, ETV2 (Homo sapiens, UniProt O00321 1-342).
T3 sequence: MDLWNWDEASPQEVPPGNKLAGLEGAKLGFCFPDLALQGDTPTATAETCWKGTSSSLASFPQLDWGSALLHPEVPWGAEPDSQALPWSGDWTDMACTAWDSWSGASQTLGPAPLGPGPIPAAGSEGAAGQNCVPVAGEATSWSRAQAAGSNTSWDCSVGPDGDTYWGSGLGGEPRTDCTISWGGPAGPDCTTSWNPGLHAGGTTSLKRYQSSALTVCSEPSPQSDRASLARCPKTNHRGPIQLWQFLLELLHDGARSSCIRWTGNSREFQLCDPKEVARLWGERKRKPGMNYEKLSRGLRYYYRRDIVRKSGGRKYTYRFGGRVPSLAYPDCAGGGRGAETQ
Particulars: protein: recombinant; tags: N-terminal GST; dsDNA, one strand shown. The essentials: as §1

In a further test the target is T4, ELF3 (Homo sapiens, UniProt P78545 1-371).
T4 sequence: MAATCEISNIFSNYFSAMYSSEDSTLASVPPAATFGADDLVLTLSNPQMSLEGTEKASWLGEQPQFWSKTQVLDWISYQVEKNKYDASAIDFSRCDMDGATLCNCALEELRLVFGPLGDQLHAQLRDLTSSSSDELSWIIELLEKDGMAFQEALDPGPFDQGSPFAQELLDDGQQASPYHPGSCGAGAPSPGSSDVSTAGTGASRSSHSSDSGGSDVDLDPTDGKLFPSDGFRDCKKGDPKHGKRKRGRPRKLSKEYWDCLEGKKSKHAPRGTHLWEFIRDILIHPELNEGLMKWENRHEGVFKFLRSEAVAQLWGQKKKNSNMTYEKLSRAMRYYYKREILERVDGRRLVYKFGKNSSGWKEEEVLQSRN
Particulars: protein: recombinant; tags: N-terminal GST; dsDNA, one strand shown. The essentials:
as §1

A further test has as its target ETV1 (Homo sapiens, UniProt P50549 1-477). The following applies: protein: recombinant; tags: N-terminal GST; dsDNA, one strand shown. In a few lines:
as §1

The target in a further test is CRX (Homo sapiens, UniProt O43186 1-299). Particulars: protein: recombinant; tags: N-terminal GST; dsDNA, one strand shown. In a few lines:
as §1

ETV1, sequence (P50549 whole entry): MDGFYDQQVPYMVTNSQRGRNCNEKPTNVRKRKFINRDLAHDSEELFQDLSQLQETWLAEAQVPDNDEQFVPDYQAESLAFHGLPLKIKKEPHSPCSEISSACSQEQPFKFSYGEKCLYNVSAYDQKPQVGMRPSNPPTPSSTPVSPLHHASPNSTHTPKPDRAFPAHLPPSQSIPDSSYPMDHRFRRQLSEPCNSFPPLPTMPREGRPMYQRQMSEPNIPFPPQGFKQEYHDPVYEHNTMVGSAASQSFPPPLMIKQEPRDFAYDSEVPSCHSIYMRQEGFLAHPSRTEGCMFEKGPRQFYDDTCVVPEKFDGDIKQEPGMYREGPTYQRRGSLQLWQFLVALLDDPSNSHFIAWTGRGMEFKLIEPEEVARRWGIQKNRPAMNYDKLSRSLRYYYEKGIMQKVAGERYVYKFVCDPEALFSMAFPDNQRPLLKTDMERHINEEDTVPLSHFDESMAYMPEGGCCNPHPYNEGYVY
CRX, sequence (O43186 whole entry): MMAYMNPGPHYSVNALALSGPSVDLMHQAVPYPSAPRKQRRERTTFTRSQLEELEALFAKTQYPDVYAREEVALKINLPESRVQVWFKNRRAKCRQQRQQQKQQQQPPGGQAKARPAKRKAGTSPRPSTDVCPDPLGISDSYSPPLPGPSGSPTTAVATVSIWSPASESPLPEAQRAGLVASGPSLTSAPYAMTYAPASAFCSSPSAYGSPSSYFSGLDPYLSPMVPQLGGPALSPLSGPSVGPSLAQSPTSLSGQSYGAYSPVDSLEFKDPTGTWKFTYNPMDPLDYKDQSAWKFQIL
ETV5, sequence (P41161 whole entry): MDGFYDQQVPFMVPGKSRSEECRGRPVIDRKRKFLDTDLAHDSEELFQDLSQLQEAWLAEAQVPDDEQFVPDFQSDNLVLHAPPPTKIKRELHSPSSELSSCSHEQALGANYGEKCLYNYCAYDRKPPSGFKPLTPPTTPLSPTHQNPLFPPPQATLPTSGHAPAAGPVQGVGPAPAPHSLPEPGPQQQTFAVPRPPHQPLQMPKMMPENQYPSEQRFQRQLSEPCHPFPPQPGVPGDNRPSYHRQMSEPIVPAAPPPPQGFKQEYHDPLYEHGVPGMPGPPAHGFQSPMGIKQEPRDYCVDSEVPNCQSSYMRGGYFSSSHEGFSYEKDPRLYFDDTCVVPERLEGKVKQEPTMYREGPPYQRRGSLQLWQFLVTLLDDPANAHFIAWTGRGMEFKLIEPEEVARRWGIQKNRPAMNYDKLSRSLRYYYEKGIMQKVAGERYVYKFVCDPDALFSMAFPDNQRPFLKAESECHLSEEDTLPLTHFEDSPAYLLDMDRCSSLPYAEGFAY
HSF1, sequence (Q00613 whole entry): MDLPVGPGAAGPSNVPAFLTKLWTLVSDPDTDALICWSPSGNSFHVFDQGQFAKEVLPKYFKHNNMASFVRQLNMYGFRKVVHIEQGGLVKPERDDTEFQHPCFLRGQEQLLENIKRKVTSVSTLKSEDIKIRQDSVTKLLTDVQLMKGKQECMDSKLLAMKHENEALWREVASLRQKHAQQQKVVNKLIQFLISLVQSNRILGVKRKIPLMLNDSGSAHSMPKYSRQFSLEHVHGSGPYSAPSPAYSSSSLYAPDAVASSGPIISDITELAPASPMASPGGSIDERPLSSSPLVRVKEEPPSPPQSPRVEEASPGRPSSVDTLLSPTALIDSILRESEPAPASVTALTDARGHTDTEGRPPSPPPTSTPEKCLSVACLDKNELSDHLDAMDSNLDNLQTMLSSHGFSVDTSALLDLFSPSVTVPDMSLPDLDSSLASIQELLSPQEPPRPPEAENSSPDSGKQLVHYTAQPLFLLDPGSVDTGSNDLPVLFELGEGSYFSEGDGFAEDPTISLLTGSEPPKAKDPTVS

With AGACCT, the binding signal was 1.04 fold enrichment (6-mer frequency, TF over GST control) with FEV; 1.04 fold enrichment (6-mer frequency, TF over GST control) in the test with ETV5; 1.02 fold enrichment (6-mer frequency, TF over GST control) in the test with HSF1; 1.12 fold enrichment (6-mer frequency, TF over GST control) with ELF4; 1.07 fold enrichment (6-mer frequency, TF over GST control) with ELK4; 1.2 fold enrichment (6-mer frequency, TF over GST control) with ETV2. Further, the binding signal with ELF3 is 1.08 fold enrichment (6-mer frequency, TF over GST control); with ETV1, 1.04 fold enrichment (6-mer frequency, TF over GST control).
GGTAAT: the binding signal in the test with FEV is 1.09 fold enrichment (6-mer frequency, TF over GST control); with ETV5 it was 1.13 fold enrichment (6-mer frequency, TF over GST control); with HSF1, 1.27 fold enrichment (6-mer frequency, TF over GST control); with ELF4, 1.08 fold enrichment (6-mer frequency, TF over GST control); in the test with ELK4, 1.21 fold enrichment (6-mer frequency, TF over GST control); in the test with ELF3 it was 1.17 fold enrichment (6-mer frequency, TF over GST control). Further, the binding signal in the test with CRX is 1.76 fold enrichment (6-mer frequency, TF over GST control); with ETV1, 1.19 fold enrichment (6-mer frequency, TF over GST control).
Regarding AGGGCT, the binding signal in the test with FEV is 1.03 fold enrichment (6-mer frequency, TF over GST control); in the test with ETV5 it was 1.06 fold enrichment (6-mer frequency, TF over GST control); with HSF1, 1.03 fold enrichment (6-mer frequency, TF over GST control); with ELF4 it was 1.07 fold enrichment (6-mer frequency, TF over GST control); with ELK4, 1.02 fold enrichment (6-mer frequency, TF over GST control); with CRX it was 1.26 fold enrichment (6-mer frequency, TF over GST control). In addition, the binding signal in the test with ETV1 was 1.11 fold enrichment (6-mer frequency, TF over GST control).
Turning to CGATCG, the binding signal was 1.03 fold enrichment (6-mer frequency, TF over GST control) with FEV; 1.03 fold enrichment (6-mer frequency, TF over GST control) with ETV5; 1.09 fold enrichment (6-mer frequency, TF over GST control) with HSF1; 1.04 fold enrichment (6-mer frequency, TF over GST control) in the test with ELF4; 1.13 fold enrichment (6-mer frequency, TF over GST control) in the test with ELK4; 1.12 fold enrichment (6-mer frequency, TF over GST control) with ETV2. Further, the binding signal is 1.08 fold enrichment (6-mer frequency, TF over GST control) with ELF3 and 1.03 fold enrichment (6-mer frequency, TF over GST control) with ETV1.
In the case of TCAAGG, the binding signal is 1.08 fold enrichment (6-mer frequency, TF over GST control) in the test with FEV; 1.03 fold enrichment (6-mer frequency, TF over GST control) with ETV5; 1.04 fold enrichment (6-mer frequency, TF over GST control) with HSF1; 1.01 fold enrichment (6-mer frequency, TF over GST control) with ELF4; 1.07 fold enrichment (6-mer frequency, TF over GST control) with ELK4; 1.19 fold enrichment (6-mer frequency, TF over GST control) in the test with ETV2. The binding signal with CRX is 1.09 fold enrichment (6-mer frequency, TF over GST control); with ETV1 it was 1.12 fold enrichment (6-mer frequency, TF over GST control).
With ACATCG, the binding signal with FEV is 1.01 fold enrichment (6-mer frequency, TF over GST control); in the test with ETV5, 1.04 fold enrichment (6-mer frequency, TF over GST control); with HSF1, 1.01 fold enrichment (6-mer frequency, TF over GST control); with ELF4, 1.09 fold enrichment (6-mer frequency, TF over GST control); with ELK4 it was 1.13 fold enrichment (6-mer frequency, TF over GST control); with ELF3, 1.04 fold enrichment (6-mer frequency, TF over GST control).
For TAACAG, the binding signal is 1.05 fold enrichment (6-mer frequency, TF over GST control) with FEV; 1.04 fold enrichment (6-mer frequency, TF over GST control) with ETV5; 1.02 fold enrichment (6-mer frequency, TF over GST control) in the test with HSF1; 1.09 fold enrichment (6-mer frequency, TF over GST control) in the test with ELF4; 1.12 fold enrichment (6-mer frequency, TF over GST control) in the test with ELK4; 1.02 fold enrichment (6-mer frequency, TF over GST control) in the test with ETV2. Moreover, the binding signal with ELF3 was 1.09 fold enrichment (6-mer frequency, TF over GST control); with CRX it was 1.3 fold enrichment (6-mer frequency, TF over GST control); with ETV1, 1.09 fold enrichment (6-mer frequency, TF over GST control).
For AAGCGA, the binding signal with FEV is 1.04 fold enrichment (6-mer frequency, TF over GST control); with ETV5 it was 1.04 fold enrichment (6-mer frequency, TF over GST control); with HSF1, 1.04 fold enrichment (6-mer frequency, TF over GST control); with ELF4 it was 1.09 fold enrichment (6-mer frequency, TF over GST control); with ELK4 it was 1.06 fold enrichment (6-mer frequency, TF over GST control); with ELF3, 1.08 fold enrichment (6-mer frequency, TF over GST control). In addition, the binding signal was 1.09 fold enrichment (6-mer frequency, TF over GST control) with CRX and 1 fold enrichment (6-mer frequency, TF over GST control) with ETV1.
